Some test systems named below: RPMI-8226 leukemia; OVCAR-8 ovarian; OVCAR-5 ovarian; OVCAR-4 ovarian; SK-OV-3 ovarian; IGROV1 ovarian; OVCAR-3 ovarian; HS 578T breast; NCI/ADR-RES ovarian; T-47D breast.
What all share (assay): NCI-60 one-dose screen, 48 h (100 = growth as untreated, 0 = no growth, -100 = all killed)
What all share (details): 10 µM

Structures are written as SMILES. This is part of a sample that, as a whole, favours compounds with a hit. Of some 83,000 tested, about 20% had one in any assay.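 Cell lines were cultured in 96-well plates, exposed to a single compound concentration, and assessed for percent growth 48 hours later.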 Unmarked numbers belong to inactive results. Active and inactive are the calls of the source. The calls were made as follows: active = growth percent below 10; inactive = the rest.

Consider `COc1ccc([N+](=O)[O-])c(C(=O)O)c1`, for which the growth in the experiment on RPMI-8226 leukemia is 110%; with OVCAR-8 ovarian, 101%; in the experiment on OVCAR-5 ovarian, 102%; with OVCAR-4 ovarian, 102%; in the experiment on SK-OV-3 ovarian, 99.1%; in the experiment with IGROV1 ovarian, 108%. Besides, the growth with OVCAR-3 ovarian was 102%; with HS 578T breast, 98.1%; with NCI/ADR-RES ovarian it was 110%; with T-47D breast, 93.3%.

Consider `COc1cccc(Cn2c(-c3nonc3N)nc3ccccc32)c1`, for which the growth in the experiment on RPMI-8226 leukemia is 4.9% (active); in the experiment with OVCAR-8 ovarian, 21.4%; in the experiment on OVCAR-5 ovarian it was 37.5%; with OVCAR-4 ovarian it was 32.2%; with SK-OV-3 ovarian it was 6.27% (active); with IGROV1 ovarian it was 28.1%. Besides, the growth with OVCAR-3 ovarian was -54% (active); with HS 578T breast, 3.15% (active); with NCI/ADR-RES ovarian, 14.4%; with T-47D breast, 55.1%.

On to `O=C(Nc1ccc(CN2CCc3nc4cc(O)c(O)cc4cc32)cc1)c1ccc(Cl)c(Cl)c1`, for which the growth in the experiment with RPMI-8226 leukemia was 103%; in the experiment with OVCAR-8 ovarian, 106%; in the experiment on OVCAR-5 ovarian it was 106%; with OVCAR-4 ovarian it was 117%; in the experiment on SK-OV-3 ovarian, 106%; in the experiment on IGROV1 ovarian, 102%. Further, the growth is 104% in the experiment on OVCAR-3 ovarian, 102% in the experiment on HS 578T breast, 106% in the experiment on NCI/ADR-RES ovarian and 88.6% in the experiment with T-47D breast.

`CCC(=O)N1C/C(=C/c2ccc(Br)cc2)C(=O)/C(=C/c2ccc(Br)cc2)C1`: the growth in the experiment on RPMI-8226 leukemia is -28.2% (active); with OVCAR-8 ovarian it was -7.14% (active); in the experiment on OVCAR-5 ovarian, -22.8% (active); with OVCAR-4 ovarian it was -0.254% (active); in the experiment with SK-OV-3 ovarian, -30.6% (active); in the experiment on IGROV1 ovarian, -67.6% (active). Besides, the growth is -62.6% (active) with OVCAR-3 ovarian, 9.3% (active) in the experiment with HS 578T breast, 10.2% in the experiment on NCI/ADR-RES ovarian and 13% in the experiment with T-47D breast.

For `COc1ccc(-c2nc(-c3nc4cc(Cl)c(F)cc4[nH]3)c3ccccn23)cc1`, the growth with RPMI-8226 leukemia is 8.97% (active); with OVCAR-8 ovarian it was 40.5%; in the experiment on OVCAR-5 ovarian, 98%; with OVCAR-4 ovarian, 57.6%; with SK-OV-3 ovarian, 105%; with IGROV1 ovarian it was 74.6%. Further, the growth in the experiment on OVCAR-3 ovarian is 81.3%; in the experiment on HS 578T breast, 133%; in the experiment on NCI/ADR-RES ovarian, 60.2%; in the experiment on T-47D breast it was 39.7%.

As for `COc1ccc(-c2nc3sc(C4CC4)nn3c2/C=C2/C(=O)Nc3ccc(OC)cc32)cc1`, the growth is 58% in the experiment on RPMI-8226 leukemia; 76.7% in the experiment on OVCAR-8 ovarian; 89.5% with OVCAR-5 ovarian; 44.6% in the experiment on OVCAR-4 ovarian; 50.9% with SK-OV-3 ovarian; 81.5% in the experiment with IGROV1 ovarian. The growth in the experiment on OVCAR-3 ovarian was 79.7%; with HS 578T breast, 25.3%; with NCI/ADR-RES ovarian, 77.2%; in the experiment on T-47D breast it was 68.7%.

As to `COc1cc(-c2cc(C(=O)N3CCN(C(=O)c4ccccc4NCc4ccco4)CC3)nc3cc(-c4ccccc4)nn23)cc(OC)c1OC`, the growth in the experiment with RPMI-8226 leukemia was 21.3%; in the experiment with OVCAR-8 ovarian, 39.5%; with OVCAR-5 ovarian, 64.1%; in the experiment with OVCAR-4 ovarian, 68.6%; with SK-OV-3 ovarian, 27.3%; in the experiment on IGROV1 ovarian it was 23%. For the same compound, the growth with OVCAR-3 ovarian is -37.8% (active); in the experiment on HS 578T breast it was 36.5%; with NCI/ADR-RES ovarian it was 6.24% (active); in the experiment on T-47D breast, 50.9%.

`Nc1ccccc1NC(=O)CCCCC(=O)Nc1ccc2c(c1)/C(=C/c1ccc[nH]1)C(=O)N2`: the growth was 56.2% with RPMI-8226 leukemia; 78.5% with OVCAR-8 ovarian; 96.5% in the experiment on OVCAR-5 ovarian; 52.1% in the experiment with OVCAR-4 ovarian; 72.5% in the experiment on SK-OV-3 ovarian; 59.8% with IGROV1 ovarian. The growth in the experiment on OVCAR-3 ovarian was 65.8%; with HS 578T breast, 52.3%; with NCI/ADR-RES ovarian, 107%; with T-47D breast, 59.6%.

`CC(=O)OCc1cc(-c2nc3ccccc3[nH]c2=O)nn1-c1ccc(Cl)cc1`: the growth in the experiment on RPMI-8226 leukemia is 89.1%; in the experiment on OVCAR-8 ovarian it was 95.4%; in the experiment with OVCAR-5 ovarian, 99.6%; in the experiment on OVCAR-4 ovarian, 96.1%; in the experiment with SK-OV-3 ovarian it was 100%; in the experiment with IGROV1 ovarian, 93.2%. In addition, the growth in the experiment on OVCAR-3 ovarian was 116%; in the experiment on HS 578T breast, 100%; in the experiment on NCI/ADR-RES ovarian, 90.9%; with T-47D breast it was 92.7%.

For `O=C(O)CC(Cl)C(Cl)CC(=O)O` (stereo not given), the growth in the experiment with RPMI-8226 leukemia is 99.2%; in the experiment on OVCAR-8 ovarian it was 102%; with OVCAR-5 ovarian, 106%; in the experiment with OVCAR-4 ovarian it was 104%; in the experiment with SK-OV-3 ovarian it was 98.1%; in the experiment on IGROV1 ovarian, 106%. In addition, the growth with OVCAR-3 ovarian was 106%; in the experiment on HS 578T breast, 115%; in the experiment with NCI/ADR-RES ovarian, 102%; in the experiment with T-47D breast, 99.6%.

As to `COc1ccc(C2=NN(C(=O)c3ccc(S(C)(=O)=O)cc3)C(c3ccc(OC)c(OC)c3)C2)c(OC)c1` (stereo not given), the growth was 110% in the experiment on RPMI-8226 leukemia; 108% with OVCAR-8 ovarian; 107% in the experiment with OVCAR-5 ovarian; 106% with OVCAR-4 ovarian; 84.2% with SK-OV-3 ovarian; 106% in the experiment with IGROV1 ovarian. Moreover, the growth in the experiment on OVCAR-3 ovarian is 99.9%; in the experiment with HS 578T breast it was 101%; with NCI/ADR-RES ovarian, 107%; in the experiment on T-47D breast it was 74.8%.

Regarding `COc1cc(Cl)cc(-c2nn(-c3cccc(NC(=O)Nc4ccc(Cl)c(C(F)(F)F)c4)c3)cc2-c2ccncc2)c1`, the growth with RPMI-8226 leukemia was -29.1% (active); in the experiment with OVCAR-8 ovarian, 8.71% (active); in the experiment on OVCAR-5 ovarian, 19.2%; in the experiment with OVCAR-4 ovarian it was 16.6%; in the experiment with SK-OV-3 ovarian, 12%; in the experiment on IGROV1 ovarian, 30.2%. The growth is -22.6% (active) with OVCAR-3 ovarian, 14.6% in the experiment with HS 578T breast, 6.07% (active) in the experiment with NCI/ADR-RES ovarian and 8.1% (active) in the experiment with T-47D breast.

Consider `CN(C)c1ccc(N=C2C=CC(=O)c3ccccc32)cc1`, for which the growth in the experiment with RPMI-8226 leukemia is 65.4%; with OVCAR-8 ovarian, 76.3%; in the experiment with OVCAR-5 ovarian it was 88%; in the experiment on OVCAR-4 ovarian, 71.5%; in the experiment on SK-OV-3 ovarian, 95.4%; in the experiment with IGROV1 ovarian it was 88.6%. Moreover, the growth in the experiment on OVCAR-3 ovarian was 23.8%; in the experiment on HS 578T breast it was 95.6%; with NCI/ADR-RES ovarian, 85.5%; in the experiment with T-47D breast, 81.3%.

(Values after PubChem BioAssay (NCI).)
